The results in this text go back to PubChem BioAssay (NCI).

Among the test systems are HCT-15 colon; HT29 colon; SNB-75 CNS; SNB-19 CNS; U251 CNS; PC-3 prostate; SK-MEL-5 melanoma; UACC-62 melanoma; LOX IMVI melanoma; SK-MEL-28 melanoma; SK-MEL-2 melanoma; EKVX NSCLC; SN12C renal; UO-31 renal; TK-10 renal; ACHN renal; CAKI-1 renal; A498 renal; CCRF-CEM leukemia; MOLT-4 leukemia.
Holding throughout (experiment): NCI-60 one-dose screen, 48 h (100 = growth as untreated, 0 = no growth, -100 = all killed)
What all share (conditions): 10 µM unless noted

The panel holds about 83,000 compounds, 20% with a hit somewhere; the sample as a whole holds those more often.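 Values shown are percent growth following 48 h exposure of cells in 96-well plates to a single concentration of compound; below 10 was considered active.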 Unmarked numbers belong to inactive results. Calls of active or inactive are those of the source.

As for `O=C(/C=C/c1ccc(F)cc1)c1ccc(O)cc1`, the growth was 73.5% with HCT-15 colon; 93.2% in the experiment with HT29 colon; 95.3% in the experiment on SNB-75 CNS; 91.4% in the experiment with SNB-19 CNS; 66.7% in the experiment with U251 CNS; 95.4% with PC-3 prostate. In addition, the growth with SK-MEL-5 melanoma was 94%; with UACC-62 melanoma, 88%; with LOX IMVI melanoma, 63.3%; with SK-MEL-28 melanoma, 109%; with SK-MEL-2 melanoma, 115%; in the experiment with EKVX NSCLC, 104%. Besides, the growth was 91.9% in the experiment with SN12C renal; 91.9% in the experiment with UO-31 renal; 106% with TK-10 renal; 102% with ACHN renal; 87% in the experiment with CAKI-1 renal; 101% in the experiment on A498 renal. Further, the figures for the growth with CCRF-CEM leukemia and in the experiment on MOLT-4 leukemia were 77.6% and 92.5%, respectively.
Regarding `NS(=O)(=O)c1ccc(Nc2cc(-c3ccccc3)nc(SCC(=O)c3ccccc3)n2)cc1`, the growth in the experiment on HCT-15 colon was 99.4%; with HT29 colon, 106%; with SNB-75 CNS, 91.6%; in the experiment with SNB-19 CNS, 91.7%; in the experiment with U251 CNS, 100%; with PC-3 prostate it was 98.4%. Besides, the growth in the experiment on SK-MEL-5 melanoma was 98.6%; in the experiment on UACC-62 melanoma, 91.1%; in the experiment on LOX IMVI melanoma, 97.8%; in the experiment on SK-MEL-28 melanoma, 104%; with SK-MEL-2 melanoma, 105%; in the experiment with EKVX NSCLC, 97.9%. Moreover, the growth in the experiment with SN12C renal is 96%; in the experiment with UO-31 renal, 86%; in the experiment with TK-10 renal it was 129%; in the experiment on ACHN renal it was 105%; with CAKI-1 renal it was 90%; with A498 renal, 94.9%. For the same compound, the results for the growth with CCRF-CEM leukemia and with MOLT-4 leukemia were 98.3% and 105%, respectively.
With `CNC(=O)c1c(NC(=O)c2ccccc2C(F)(F)F)sc2c1CCC(=O)C2`, the growth in the experiment on HCT-15 colon was 9.11% (active); with HT29 colon, 26.5%; in the experiment on SNB-75 CNS, 93.1%; with SNB-19 CNS it was 41.1%; in the experiment on U251 CNS, 24.8%; with PC-3 prostate, 14.8%. The growth was -17.1% (active) with SK-MEL-5 melanoma; 16.6% in the experiment on UACC-62 melanoma; 22% in the experiment on LOX IMVI melanoma; 45.4% in the experiment with SK-MEL-28 melanoma; 88.1% with SK-MEL-2 melanoma; 23.9% in the experiment on EKVX NSCLC. The growth in the experiment on SN12C renal was 62.1%; in the experiment on UO-31 renal it was 3.82% (active); in the experiment with TK-10 renal, 26.2%; in the experiment with ACHN renal, 9.31% (active); with CAKI-1 renal, 0.09% (active); in the experiment on A498 renal it was 80.4%. In addition, the growth in the experiment with CCRF-CEM leukemia is 11.9%; in the experiment on MOLT-4 leukemia it was 18.3%.
Turning to `COc1ccc(C2CC(c3cccc(Nc4nc(Cl)nc5cc(OC)c(OC)cc45)c3)=Nc3c(N)nc(N)nc3N2)cc1` (stereo not given), the growth in the experiment with HCT-15 colon was 34.5%; with HT29 colon, 57.8%; in the experiment on SNB-75 CNS, 94.5%; in the experiment on SNB-19 CNS, 70.1%; in the experiment on U251 CNS, 16.9%; with PC-3 prostate, 62.7%. Also, the growth in the experiment on SK-MEL-5 melanoma is 72.1%; in the experiment with UACC-62 melanoma it was 95.6%; with LOX IMVI melanoma, 54.2%; in the experiment with SK-MEL-28 melanoma, 101%; in the experiment on SK-MEL-2 melanoma it was 100%; in the experiment with EKVX NSCLC, 92.1%. In addition, the growth is 81.8% in the experiment on SN12C renal; 90.7% in the experiment with UO-31 renal; 117% in the experiment on TK-10 renal; 100% in the experiment with ACHN renal; 94% in the experiment on CAKI-1 renal; 94.7% with A498 renal. Further, the growth was 36% in the experiment on CCRF-CEM leukemia and 43.6% in the experiment with MOLT-4 leukemia.
In the case of `NS(=O)(=O)c1ccc(Nc2nc(SCC(=O)c3ccc(Cl)cc3)nc3c2CCCC3)cc1`, the growth with HCT-15 colon was 22.1%; in the experiment on HT29 colon, 8.57% (active); with SNB-75 CNS, 85.8%; in the experiment on SNB-19 CNS, 65.9%; in the experiment on U251 CNS it was 51.3%; in the experiment with PC-3 prostate, 31.4%. The growth with SK-MEL-5 melanoma is 65.8%; in the experiment with UACC-62 melanoma, 48.2%; in the experiment on LOX IMVI melanoma, 23.6%; in the experiment on SK-MEL-28 melanoma, 68.5%; in the experiment with SK-MEL-2 melanoma, 67%; with EKVX NSCLC it was 47.8%. The growth in the experiment with SN12C renal is 25.6%; in the experiment with UO-31 renal it was 38%; in the experiment on TK-10 renal it was 86.6%; in the experiment on ACHN renal, 42%; in the experiment on CAKI-1 renal, 43.2%; with A498 renal, 61.1%. Further, the growth in the experiment with CCRF-CEM leukemia was 41.1%; in the experiment on MOLT-4 leukemia, 38.4%.
For the compound `Cc1nc(-c2ccccc2O)ccc1C(=O)N=Nc1c(O)[nH]c2ccc(Br)cc12`, the growth is 69.9% in the experiment with HCT-15 colon; 112% in the experiment with HT29 colon; 93.7% in the experiment on SNB-75 CNS; 101% in the experiment with SNB-19 CNS; 103% in the experiment on U251 CNS; 88.2% with PC-3 prostate. Further, the growth in the experiment on SK-MEL-5 melanoma is 96.9%; in the experiment with UACC-62 melanoma, 91.6%; in the experiment with LOX IMVI melanoma, 107%; in the experiment on SK-MEL-28 melanoma it was 101%; in the experiment on SK-MEL-2 melanoma it was 104%; with EKVX NSCLC, 79.6%. Besides, the growth in the experiment with SN12C renal was 95.1%; in the experiment with UO-31 renal, 73%; in the experiment on TK-10 renal it was 167%; in the experiment with ACHN renal, 91.5%; in the experiment on CAKI-1 renal, 84.6%; in the experiment with A498 renal, 101%. Besides, the figures for the growth with CCRF-CEM leukemia and with MOLT-4 leukemia were 86.1% and 102%, respectively.
For `COc1cc(-c2nnc(SCc3ccc(O)c4ncccc34)n2-c2ccccc2)cc(OC)c1OC`, the growth in the experiment with HCT-15 colon was 12.8%; with HT29 colon, 16.7%; with SNB-75 CNS it was -6.25% (active); in the experiment with SNB-19 CNS, 9.25% (active); in the experiment with U251 CNS it was 4.28% (active); in the experiment on PC-3 prostate it was 15.4%. The growth in the experiment with SK-MEL-5 melanoma is -62.4% (active); in the experiment with UACC-62 melanoma, -37.4% (active); with LOX IMVI melanoma, -22.2% (active); in the experiment with SK-MEL-28 melanoma it was 17.9%; in the experiment with SK-MEL-2 melanoma, 24.6%; in the experiment with EKVX NSCLC, 4.34% (active). The growth in the experiment with SN12C renal is 8.79% (active); in the experiment with UO-31 renal it was -30.2% (active); in the experiment with TK-10 renal it was 15.2%; with ACHN renal, 4.84% (active); in the experiment on CAKI-1 renal, 1.72% (active); in the experiment with A498 renal, 1.54% (active). Besides, the growth in the experiment with CCRF-CEM leukemia was 5.95% (active); with MOLT-4 leukemia, 4.98% (active).
